Laboratory results published in PubChem BioAssay AID620 (Sanford-Burnham Center for Chemical Genomics, 2007).
Out of some 87,000 compounds screened, about 360 (0.41%) were called active. Many of the other results were omitted from the sample, so actives are more common in it than they were. Unmarked numbers belong to inactive results. No stated cut-off is given here; in the data, active means cytotoxicity above about 50%; inactive means the rest.

Assay: HT1080 cell viability loss – fluorescence readout (AID 620);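 further: cells exposed to compound overnight then 4 h with Alamar Blue; 0% = vehicle DMSO and 100% = killing control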
Settings: at 10 µM, stronger effect = higher value

Row | Structure (SMILES) | cytotoxicity
1 | CCN(Cc1ccccc1)S(=O)(=O)c1ccc(S(=O)(=O)N(Cc2ccccn2)Cc2ccco2)cc1 | 11.3%
2 | O=C(N1CCN(CCO)CC1)N1c2ccccc2C=Cc2ccccc21 | 3.2%
3 | CC(=O)c1ccc(Oc2cc(C)nc(-n3nc(C)cc3C)n2)cc1 | 50.3% (active)
4 | COc1cc(C2=NOC(C(=O)NCc3ccc(F)cc3)C2)cc(OC)c1OC (stereo not drawn) | 64.5% (active)
5 | Cc1c(C(=O)OCC(C)C)[nH]c2c1C(=O)CC(c1cccs1)C2 (stereo not drawn) | 66% (active)
6 | CCOc1cc(C(c2c(C)[nH][nH]c2=O)c2c(C)[nH][nH]c2=O)ccc1OS(=O)(=O)c1ccc(C)cc1 | -4.6%
7 | COC(=O)c1ccc2c(c1)C(C)(C)C(/C=C/c1ccc(OC)c(OC)c1OC)=[N+]2C | 64.8% (active)
8 | O=C(Nc1ccc(N2CCN(Cc3ccccc3)CC2)cc1)c1ncn[nH]1 | -2.9%
9 | CCOC(=O)c1[nH]c(C)c(C(=O)Nc2ccc(C)cc2C)c1C | 52.7% (active)
10 | Cc1c(C(N)=O)sc2ncn(CC(=O)N3CCC(C)CC3)c(=O)c12 | 0.9%
11 | CCc1cccc(CC)c1NC(=O)CN1CC(C)SC1=NC1CCCCC1 (stereo not drawn) | -4.4%
12 | OCCc1ccc(-c2ccc(Cl)cc2)o1 | 0.4%
13 | O=S(=O)(c1ccc(Oc2ccc(S(=O)(=O)N3CCOCC3)cc2)cc1)N1CCOCC1 | -8.2%
14 | COc1ccccc1NC(=O)N(Cc1ccco1)Cc1cc2ccc(C)c(C)c2[nH]c1=O | 58.4% (active)
15 | COCCn1c(SCC(=O)NCc2cccs2)nnc1-c1ccc(OC)cc1 | 7.9%
16 | COc1ccc(CCn2nnnc2C(C(C)C)N2CCC(C(N)=O)CC2)cc1OC (stereo not drawn) | 6%
17 | COc1cccc(C2=NOC(C(=O)NCc3cccs3)C2)c1 (stereo not drawn) | -1.8%
18 | CCOC(=O)N1CCN(C(=O)c2cnsn2)CC1 | -5.1%
19 | CCOc1ccccc1NC(=O)C(CC(C)C)NC(=O)C1CCC(C)CC1 (stereo not drawn) | 4.7%
20 | CCOc1ccc(S(=O)(=O)N2CCN(C)CC2)c(C)c1C | 11.2%
21 | CS(=O)(=O)N1CCCC(C(=O)NCCCN2CCc3ccccc3C2)C1 (stereo not drawn) | -1.1%
22 | Cc1cc2c(c(C)nn2-c2ccccc2)c(=O)o1 | -11.4%
23 | N#CC1C(C#N)N2CCCN2C1c1ccc(Cl)cc1 (stereo not drawn) | -17.9%
24 | COc1ccc2c(Cl)c(-c3nnc4n3CCCCC4)sc2c1 | -8.8%
25 | CCOc1ccc2nc3sc(C(=O)N4CCN(C)CC4)c(N)c3cc2c1 | -19.5%
26 | CCOC(=O)c1c(C)cc(=O)oc1C | -21.5%
27 | O=C(CCn1c(=S)[nH]c2ccccc2c1=O)N1CCOCC1 | -2.8%
28 | CN(C)S(=O)(=O)c1ccc(S(=O)(=O)N(Cc2ccco2)Cc2ccccc2Cl)cc1 | -1.9%
